Most compounds without a hit are left out; they make up all but 19% or so of the library.
KB-V1 cytotox – kills drug-selected multidrug resistant KB-V1 cells; Potency, µM (highest dose often 46.1 µM), most hits filed as cytotoxic; KB-V1 MDR cells viability, CellTiter-Glo, 72 h; 400,000 tested, 3.4% active; note: nearly all actives have a fitted effect of over 60% in size
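Potencies derive from concentration-effect curves fitted to normalized luminescence (CellTiter-Glo) of KB-V1 cells treated for 72 h at 37 degrees C in phenol-red-free DMEM containing 10% FBS.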
DT40 TDP1 no CPT – qHTS for Inhibitors of human tyrosyl-DNA phosphodiesterase 1 (TDP1): qHTS in cells in absence of CPT. 420,000 tested, 15% active. DT40 Tdp1-/- hTDP1 cells, no CPT, ATP luminescence, 48 h. Potency, µM (doses to about 46.2 µM), actives largely listed as inhibitors; note: nearly all actives have a fitted effect of over 55% in size
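Seeded 400 DT40-hTDP1 cells/well (vehicle DMSO, no 20 nM CPT); pinned compounds; ≥48 hr at 37 °C; CellTiter-Glo luminescence as viability measure.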
HT1080-NT tox – kills 2HG-producing HT-1080-NT fibrosarcoma cells. HT-1080-NT fibrosarcoma viability, CellTiter-Glo ATP luminescence, 48 h. 360,000 tested, 1.6% active. Potency, µM (top dose mostly 46.1 µM), hits mostly cytotoxic;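 note: NT is the 2HG producing partner of a matched IDH1 knockdown line; nearly all actives have a fitted effect of over 55% in size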
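HT-1080-NT fibrosarcoma cells (2HG-overproducing), 750 cells/well in RPMI with 5% FBS, dosed after 2 h and incubated 48 h at 37C. CellTiter-Glo luminescence normalized to DMSO and no-cell wells; concentration-response curves fitted and classed.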
DT40 TDP1 CPT – growth inhibition of DT40 Tdp1-/-;hTDP1 cells with camptothecin (screen for TDP1 inhibitors); 420,000 tested, 12% active; Potency, µM (doses to about 46.2 µM), most hits filed as inhibitors; chicken DT40 Tdp1-/-;hTDP1 cells + 20 nM CPT, ATP luminescence, 48 h; AID 686979; note: nearly all actives have a fitted effect of over 55% in size
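Chicken DT40 Tdp1-/- cells stably complemented with human TDP1 were seeded at 400 cells/well in medium containing 20 nM camptothecin, exposed to pin-transferred compounds, and grown at 37 °C for at least 48 hr. Viability was read as ATP luminescence.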
KB-3-1 cytotox – KB-3-1 parental cell cytotoxicity; KB-3-1 viability, CellTiter-Glo ATP luminescence, 72 h; AID 1347075; Potency, µM (top dose mostly 46.1 µM), actives largely listed as cytotoxic; 400,000 tested, 1.4% active; note: nearly all actives have a fitted effect of over 60% in size
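Using CellTiter-Glo luminescence, growth of non-resistant KB-3-1 adenocarcinoma cells is assessed 72 h after pin-tool compound addition at 37 °C. Normalized responses across the concentration series yield fitted curves.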
HT1080 IDH1KD tx – kills HT-1080 cells with IDH1 knockdown; 360,000 tested, 2% active; Potency, µM (top dose mostly 46.1 µM), hits mostly cytotoxic; HT-1080 IDH1 knockdown viability, ATP luminescence, 48 h
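Viability of IDH1-knockdown HT-1080 fibrosarcoma cells was assessed by CellTiter-Glo after 48 h at 37 °C with titrated compound; concentration-effect curves were classified by fit quality and response size.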
Numbers stand for hits; 0 = inactive; ? = inconclusive; - = no result shown; ! = repeats disagree; [ ] = dose if it differs, or a comment. Calls come from the whole dose curve; as a rule, active = well fitted curve in the direction sought with a large enough effect; inconclusive = small, poorly fitted or top-dose-only effect, or another doubt; inactive = no such curve, though single readings can be large; an effect the other way counts as inactive or inconclusive.

SMILES	KB-V1 cytotox	DT40 TDP1 no CPT	HT1080-NT tox	DT40 TDP1 CPT	KB-3-1 cytotox	HT1080 IDH1KD tx
C[C@H]1COC(=O)[C@@H](Cc2ccc(F)cc2)CC/C=C/C[C@@H](CC(=O)N(CCO)Cc2ccccc2)C(=O)N1	?	23µM	0	13µM	0	0
CC(=O)[C@]1(O)CCC2C3CCC4=CC(=O)CC[C@@]4(C)C3CC[C@]21C (stereo partly specified)	-	0	-	?	-	-
COc1cc([C@@H]2c3cc4c(cc3[C@H](O)[C@H]3COC(=O)[C@@H]23)OCO4)cc(OC)c1OC	?	0.0251µM	-	0.0708µM	1.84µM	-
CC1=NNC(=O)C1Br (stereo unspecified)	0	?	0	?	0	0
COc1ccc(CNC(=O)C2CCN(C(=O)c3cnn(-c4ccccc4)c3-n3cccc3)CC2)cc1	0	6.5µM	-	16µM	0	-
CN1Cc2c(c(C#N)c(N)n(C)c2=S)CC1(C)C	?	0	0	?	0	0
C/C(=N\NP(=S)(c1ccccc1)c1ccccc1)c1ccc(O)cc1O	?	0	?	0	0	0
O=c1cccc2n1CC1CC2CN(S(=O)(=O)c2ccc(F)cc2)C1 (stereo unspecified)	0	0	0	0	0	0
O=C(Nc1nc(-c2ccccc2)c(-c2ccccc2)s1)c1ccc(S(=O)(=O)N(CCCl)CCCl)cc1	?	?	0	0	0	0
Fc1ccccc1CNCCc1c[nH]c2ccccc12	0	?	0	16µM	0	0
O=[N+]([O-])c1ccc(N2CCCC2)c2ccncc12	0	21µM	0	?	0	0
CNC(C)Cc1ccc2c(c1)OCO2 (stereo unspecified)	-	0	-	0	-	-
CC(=O)c1cn(Cc2ccccc2C#N)c2ccccc12	1.8µM	1µM	0	2.1µM	?	?
O=C(NCc1ccc(Cl)cc1)C1CCN(C(=O)c2cnn(-c3ccccc3)c2-n2cccc2)CC1	0	10µM	-	15µM	0	-
CC(C)C(=O)c1cn(Cc2ccccc2C#N)c2ccccc12	?	?	0	?	0	0
CCOC(=O)C(O)(c1ccc(NC(=O)Oc2ccccc2)cc1)C(F)(F)F (stereo unspecified)	0	?	0	0	0	0
O=C1NC(=O)N(c2ccccc2)C(=O)/C1=C/c1coc2ccc(O)cc2c1=O	0	15µM	0	23µM	0	?
C#CCCC[C@@H]1OC(=O)CNC(=O)C([C@@H](C)CC)NC(=O)[C@@H]2CCCN2C(=O)C([C@@H](C)CC)OC(=O)[C@H](Cc2ccccc2)N(C)C(=O)[C@H](C(C)C)NC(=O)C1(C)C (stereo partly specified)	0	21µM	?	13µM	0	?
COC(=O)[C@H]1[C@@H](OC(=O)c2ccccc2)C[C@@H]2CC[C@H]1N2C	-	0	-	?	-	-
COc1cc([C@@H]2c3cc4c(cc3[C@@H](OC)[C@H]3COC(=O)[C@H]23)OCO4)cc(OC)c1O	?	1.3µM	?	1.16µM	?	?
O=c1nc(/C=C/c2ccc(Cl)cc2Cl)cc(C(F)(F)F)[nH]1	0	?	0	0	0	0
COc1ccc(NC(=O)c2oc3ccc(S(=O)(=O)N(C)C4CCCCC4)cc3c2C)cc1	-	8.2µM	-	10µM	-	-
NC(Cc1ccccc1)c1csc(Nc2ccccn2)n1 (stereo unspecified)	0	?	?	?	0	?
COc1cccc(Nc2nc(C(N)Cc3ccc(F)cc3)cs2)n1 (stereo unspecified)	?	8.2µM	23.1µM	18.4µM	?	14.6µM
Cc1cc(N(C)C)ccc1N=Nc1ccc(N)cc1	0	13µM	?	?	0	?
SMILES	KB-V1 cytotox	DT40 TDP1 no CPT	HT1080-NT tox	DT40 TDP1 CPT	KB-3-1 cytotox	HT1080 IDH1KD tx
CCc1ccc2nc(N3CCC(C(=O)N4CCC5(CC4)OCCO5)CC3)sc2c1	0	16µM	?	12µM	?	0
CCOc1cc(CNC2CCCC2)cc(Cl)c1OCc1ccc(F)cc1	0	23µM	?	15µM	0	?
O=C(c1csnn1)N1CCC[C@@]2(CCN(Cc3ccncc3)C2)C1	-	0	-	0	-	-
COc1ccc(NC(=O)c2ccccc2SCc2ccccc2)cc1	0	4.61µM	0	5.17µM	?	0
CCCC12CN3CCN(CC(C3)/C1=N\NC(=O)c1ccncc1)C2	0	0	0	0	0	0
CCS(=O)(=O)NCc1nnc2n1-c1ccc(Br)cc1C(c1ccccc1Cl)=NC2	0	0	0	0	0	0
O=C(OCC(=O)c1ccc([N+](=O)[O-])cc1)/C(=C\c1ccc(Cl)cc1)NC(=O)c1ccccc1	0	?	0	?	0	0
OC(c1ccccc1)(c1ccccc1)C1CN2CCC1CC2 (stereo unspecified)	0	?	0	?	0	0
O=C(O)c1ccccc1Nc1cccc(C(F)(F)F)c1	0	15µM	0	12µM!	0	0
COc1cc([C@@H]2c3cc4c(cc3C(O[C@@H]3O[C@@H]5CO[C@@H](C)O[C@H]5[C@H](O)[C@H]3O)C3COC(=O)[C@@H]32)OCO4)cc(OC)c1OP(=O)(O)O (stereo partly specified)	-	0.299µM	-	0.211µM	-	-
CCN(c1ccc(C(O)(C(=O)OC)C(F)(F)F)cc1)S(=O)(=O)c1ccccc1 (stereo unspecified)	0	?	0	?	0	0
FC(F)(F)c1ccccc1CNCCc1c[nH]c2ccccc12	0	15µM	0	?	0	0
C#CC1(O)C=CC2C3CCC4=CC(=O)CCC4C3CCC21CC (stereo unspecified)	?	?	0	?	0	0
CCCCn1c(O)c(C(C)=Nc2ccc(C(=O)O)cc2)c(=O)[nH]c1=O	0	0	0	0	0	0
CC(C)c1ccc(N2C(=O)NC(=O)/C(=C\c3cnc(-c4ccccc4)nc3)C2=O)cc1	?	?	0	?	0	0
Cc1cc(OCC(=O)N2CCC(C(=O)O)CC2)c2c3c(c(=O)oc2c1)CCC3	0	0	0	0	0	0
CCC(=Nc1ccc2c(c1)CCC2)c1c(O)n(C2CCCCC2)c(=O)[nH]c1=O	0	18µM	0	29µM	0	0
CNC(=O)Oc1ccc2c(c1)[C@]1(C)CCN(C)[C@@H]1N2C	0	?	?	0	0	0
CCCC1(CCC)C(=O)NC(=Nc2ccccc2)NC1=O	0	0	0	0	0	0
CN1CCCC2(CCN(C(=O)c3csnn3)CC2)C1	-	0	-	0	-	-
COC(=O)C1=C(c2ccccc2OCc2ccccc2)C[C@@H]2CC[C@H]1N2C	0	23µM	0	?	0	0
COc1ccc(-c2nnc3n2N(C(C)=O)C(c2ccc(Cl)c(Cl)c2)=C(C(C)=O)S3)cc1	-	4.1µM	-	3.3µM	-	-
